# ± gives the standard deviation of the averaged measurements.
# Tested on: Drosophila virilis antennal basiconic sensillum AB9
# Test: odor-evoked OSN spike response (post minus pre-stimulus); higher = stronger neuronal excitation
# Details: odor dilution: 10^-4
# Experimental: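 Single sensillum recordings from antennal basiconic sensilla of D. virilis. A 500 ms pulse of odorant (10^-4 in mineral oil or DMSO) was delivered; the response is the change in spike frequency between the 1 s pre- and post-stimulus windows (spikes/s).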
row,SMILES,odor-evoked OSN spike response [spikes/s]
1,CC(C)=O [acetone],93.7 ± 30
